Consider eight molecules from PubChem BioAssay (NCI).

A short description of assay [1]: NCI Yeast Anticancer Drug Screen. Data for the rad50 strain (AID 155).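 Further: 0% = growth of vehicle-only cultures of the same strain.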 The note with it: S. cerevisiae rad50 strain growth inhibition, stronger effect = higher value. Summed up:
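Yeast carrying a defined DNA repair defect were exposed to test compounds, and growth was compared with vehicle-treated controls to give percent inhibition.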

A short description of assay [2]: NCI Yeast Anticancer Drug Screen. Data for the mec2-1 strain (AID 157). The note with it: S. cerevisiae mec2-1 strain, stronger effect = higher value. In a few lines: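 Yeast mec2-1 mutant treated with compound. Readout: growth inhibition vs vehicle controls.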
Assay [3] is described as follows: NCI Yeast Anticancer Drug Screen. Data for the sgs1 mgt1 strain (AID 161).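 Further: 0% = growth of cultures given vehicle only.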 The note with it: S. cerevisiae sgs1 mgt1 strain, stronger effect = higher value. In a few lines: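 Read-out: growth inhibition vs vehicle controls. Cells: mutant yeast strain deficient in DNA damage repair.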
Assay [4] is described as follows: NCI Yeast Anticancer Drug Screen. Data for the cln2 rad14 strain (AID 165).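 Further: 0% = growth equal to vehicle treated cultures.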 The note with it: S. cerevisiae cln2 rad14 strain, stronger effect = higher value. In a few lines: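 cln2 rad14 yeast strain; compound exposure; growth inhibition read vs vehicle controls.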
A short description of assay [5]: NCI Yeast Anticancer Drug Screen. Data for the bub3 strain (AID 167). The note with it: S. cerevisiae bub3 mutant strain, stronger effect = higher value. In a few lines: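 Compounds were applied to a genetically altered yeast strain carrying a cell-cycle control defect. Growth inhibition was scored against vehicle-treated controls.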
Assay [6] in a line: NCI Yeast Anticancer Drug Screen. Data for the mlh1 rad18 strain (AID 175). The note with it: S. cerevisiae mlh1 rad18 strain growth inhibition, stronger effect = higher value. In a few lines:
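Yeast w/ defined DNA-repair lesions; compound exposure; growth vs vehicle controls → % inhibition.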

Setting [7] is: at 5.0 µM (retest, dose inferred, filed as 0.5).
The mark [8] stands for this setting: at 50.0 µM (retest, dose inferred, filed as 5.0).

Molecules are shown by their SMILES. Values joined by “and” are separate entries in the source; they are usually repeats but may differ in a detail not shown here. Identical values can stand only once. The panel holds about 79,000 compounds, 15% with a hit somewhere; the sample as a whole holds those more often. Values without a mark were called inactive. Active and inactive are the calls of the source. No stated cut-off is given here; in the data, active means growth inhibition above about 70%; inactive means the rest.

In the case of `CC1CCS(=O)(=O)CC1.[Cl][Hg][Cl]`, the growth inhibition in assay [1] (setting [7]) was 98% (active); in assay [1] (setting [8]), 99% (active); in assay [1] (at 50.0 µM), 99.6% (active); in assay [2] (setting [7]) it was 99% (active); in assay [2] (setting [8]), 99% (active); in assay [2] (at 50.0 µM), 99.6% (active). Moreover, the growth inhibition in assay [3] (setting [7]) was 99% (active); in assay [3] (setting [8]), 99% (active); in assay [3] (at 50.0 µM), 99.6% (active); in assay [4] (setting [7]), 99% (active); in assay [4] (setting [8]) it was 99% (active); in assay [4] (at 50.0 µM), 99.3% (active). Besides, the growth inhibition in assay [5] (setting [7]) was 99% (active); in assay [5] (setting [8]), 99% (active); in assay [5] (at 50.0 µM), 99.5% (active); in assay [6] (setting [7]), 99% (active); in assay [6] (setting [8]), 99% (active); in assay [6] (at 50.0 µM), 99.5% (active).

`Cc1cn(CC2C=CC(CS[As](C)C)O2)c(=O)[nH]c1=O` (centres undefined): the growth inhibition was 7% in assay [1] (setting [7]); 75% (active) in assay [1] (setting [8]); 69.7% in assay [1] (at 50.0 µM); 1% in assay [2] (setting [7]); 83% (active) in assay [2] (setting [8]); 92.2% (active) in assay [2] (at 50.0 µM). For the same molecule, the growth inhibition in assay [3] (setting [7]) was 4%; in assay [3] (setting [8]), 98% (active); in assay [3] (at 50.0 µM) it was 94.8% (active); in assay [4] (setting [7]), 0%; in assay [4] (setting [8]), 95% (active); in assay [4] (at 50.0 µM), 72% (active). For the same molecule, the growth inhibition was 0% in assay [5] (setting [7]); 45% in assay [5] (setting [8]); 53% in assay [5] (at 50.0 µM); -1% in assay [6] (setting [7]); 84% (active) in assay [6] (setting [8]); 99.1% (active) in assay [6] (at 50.0 µM).

On to `O=C(O)C1C2c3cccc4cccc(c34)C12` (centres undefined), for which the growth inhibition in assay [1] (setting [7]) was -139%; in assay [1] (setting [8]) it was 88% (active); in assay [1] (at 50.0 µM), 44.8%; in assay [2] (setting [7]), -50%; in assay [2] (setting [8]), 72% (active); in assay [2] (at 50.0 µM), 87.6% (active). In addition, the growth inhibition in assay [3] (setting [7]) was -56%; in assay [3] (setting [8]) it was 74% (active); in assay [3] (at 50.0 µM), 40.4%; in assay [4] (setting [7]), -41%; in assay [4] (setting [8]), 78% (active); in assay [4] (at 50.0 µM) it was 85.3% (active). Besides, the growth inhibition was -59% in assay [5] (setting [7]); 86% (active) in assay [5] (setting [8]); 93.2% (active) in assay [5] (at 50.0 µM); -112% in assay [6] (setting [7]); 81% (active) in assay [6] (setting [8]); 83.8% (active) in assay [6] (at 50.0 µM).

Take `ClC1=NSSC1(Cl)Cl`: the growth inhibition was 16% in assay [1] (setting [7]); 96% (active) in assay [1] (setting [8]); 90.4% (active) in assay [1] (at 50.0 µM); 16% in assay [2] (setting [7]); 99% (active) in assay [2] (setting [8]); 92.5% (active) in assay [2] (at 50.0 µM). Moreover, the growth inhibition in assay [3] (setting [7]) was 18%; in assay [3] (setting [8]) it was 99% (active); in assay [3] (at 50.0 µM) it was 91.2% (active); in assay [4] (setting [7]), 20%; in assay [4] (setting [8]), 78% (active); in assay [4] (at 50.0 µM), 87.7% (active). Moreover, the growth inhibition in assay [5] (setting [7]) is 21%; in assay [5] (setting [8]), 99% (active); in assay [5] (at 50.0 µM), 90.3% (active); in assay [6] (setting [7]) it was 17%; in assay [6] (setting [8]), 90% (active); in assay [6] (at 50.0 µM), 92.2% (active).

`FC(F)(F)c1nnn[n-]1.[Au+].c1ccc([PH+](c2ccccc2)c2ccccc2)cc1`: the growth inhibition in assay [1] (setting [7]) was 99% (active); in assay [1] (setting [8]) it was 97% (active); in assay [1] (at 50.0 µM), 97.6% (active); in assay [2] (setting [7]) it was 100% (active); in assay [2] (setting [8]), 97% (active); in assay [2] (at 50.0 µM), 97.2% (active). Moreover, the growth inhibition in assay [3] (setting [7]) is 99% (active); in assay [3] (setting [8]), 98% (active); in assay [3] (at 50.0 µM) it was 95.6% (active); in assay [4] (setting [7]), 99% (active); in assay [4] (setting [8]), 96% (active); in assay [4] (at 50.0 µM), 94.5% (active). The growth inhibition was 98% (active) in assay [5] (setting [7]); 97% (active) in assay [5] (setting [8]); 96.3% (active) in assay [5] (at 50.0 µM); 99% (active) in assay [6] (setting [7]); 97% (active) in assay [6] (setting [8]); 94.7% (active) in assay [6] (at 50.0 µM).

On to `CC1=CCC2(C)C3CCC4(C)C(O)CCC4C3CCC2(C)C1` (centres undefined), for which the growth inhibition in assay [1] (setting [7]) was -17%; in assay [1] (setting [8]), 90% (active); in assay [1] (at 50.0 µM), 70.8% (active); in assay [2] (setting [7]) it was -17%; in assay [2] (setting [8]) it was 95% (active); in assay [2] (at 50.0 µM), 11.9%. For the same molecule, the growth inhibition in assay [3] (setting [7]) is -6%; in assay [3] (setting [8]), 97% (active); in assay [3] (at 50.0 µM), 63.8%; in assay [4] (setting [7]), -6%; in assay [4] (setting [8]) it was 83% (active); in assay [4] (at 50.0 µM), 9.1%. Also, the growth inhibition in assay [5] (setting [7]) is -25%; in assay [5] (setting [8]), 94% (active); in assay [5] (at 50.0 µM), 39.5%; in assay [6] (setting [7]), -10%; in assay [6] (setting [8]) it was 96% (active); in assay [6] (at 50.0 µM), 58.6%.

In the case of `c1ccc2c(c1)[nH]c1c2cc[n+]2cc3c(cc12)CCCC3`, the growth inhibition was 30% and 19% in assay [1] (setting [7]); 79% (active) and 97% (active) in assay [1] (setting [8]); 89.2% (active) and 91.5% (active) in assay [1] (at 50.0 µM); 51% and 19% in assay [2] (setting [7]); 85% (active) and 97% (active) in assay [2] (setting [8]); 89.6% (active) and 91.6% (active) in assay [2] (at 50.0 µM). In addition, the growth inhibition in assay [3] (setting [7]) was 45% and 26%; in assay [3] (setting [8]), 97% (active) and 98% (active); in assay [3] (at 50.0 µM), 91.9% (active); in assay [4] (setting [7]), 55% and 26%; in assay [4] (setting [8]) it was 97% (active) and 89% (active); in assay [4] (at 50.0 µM) it was 83.2% (active). For the same molecule, the growth inhibition was 68% and 33% in assay [5] (setting [7]); 96% (active) and 98% (active) in assay [5] (setting [8]); 91.3% (active) in assay [5] (at 50.0 µM); 29% and 27% in assay [6] (setting [7]); 89% (active) and 98% (active) in assay [6] (setting [8]); 88.7% (active) and 86.2% (active) in assay [6] (at 50.0 µM).

As to `O=[N+]([O-])c1ccccc1`, the growth inhibition in assay [1] (setting [7]) was 11%; in assay [1] (setting [8]), 75% (active); in assay [1] (at 50.0 µM), 79.2% (active); in assay [2] (setting [7]) it was 3%; in assay [2] (setting [8]), 10%; in assay [2] (at 50.0 µM) it was -0.5%. The growth inhibition in assay [3] (setting [7]) is 3%; in assay [3] (setting [8]), 17%; in assay [3] (at 50.0 µM) it was 27.1%; in assay [4] (setting [7]), 4%; in assay [4] (setting [8]), 4%; in assay [4] (at 50.0 µM) it was 35.5%. The growth inhibition in assay [5] (setting [7]) was 2%; in assay [5] (setting [8]), 12%; in assay [5] (at 50.0 µM) it was 13.3%; in assay [6] (setting [7]), 6%; in assay [6] (setting [8]), 19%; in assay [6] (at 50.0 µM), 39.2%.
